Records with an inconclusive call do not appear. Active and inactive are the calls of the source. Rule for the calls: active = hit-call score of the fitted dose curve at least 0.9, where 1 is the maximum; inconclusive = response in the unintended direction; inactive = score below 0.9.
Experiments:
[1] = target: Sodium channel protein type 1 subunit alpha (Rattus norvegicus) (UniProt P04774); test: NVS_IC_rNaCh_site2: NovaScreen (NVS) Ion Channel Assay for rat Sodium Channel, Site 2 (NaCh) (AID 2283322);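 note: hit means loss of radioligand binding signal relative to DMSO so AC50 marks displacement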
Summary of the method: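 Initial duplicate single-point testing at 25 uM, followed by concentration-response runs for actives. Binding of radioligand to rat forebrain membranes quantified after 1 h via filter-based radiodetection.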

[2] = target: rat Neonicotinoid receptor (NNR), Chrna7 (gene 25302) (UniProt Q05941); test: NVS_LGIC_rNNR_BungSens: NovaScreen (NVS) Ligand-Gated Ion Channel Assay for rat Neonicotinoid receptor (NNR) (AID 2283315)
Sequence of rat Neonicotinoid receptor (NNR), Chrna7 (gene 25302) (Q05941 whole entry, looked up): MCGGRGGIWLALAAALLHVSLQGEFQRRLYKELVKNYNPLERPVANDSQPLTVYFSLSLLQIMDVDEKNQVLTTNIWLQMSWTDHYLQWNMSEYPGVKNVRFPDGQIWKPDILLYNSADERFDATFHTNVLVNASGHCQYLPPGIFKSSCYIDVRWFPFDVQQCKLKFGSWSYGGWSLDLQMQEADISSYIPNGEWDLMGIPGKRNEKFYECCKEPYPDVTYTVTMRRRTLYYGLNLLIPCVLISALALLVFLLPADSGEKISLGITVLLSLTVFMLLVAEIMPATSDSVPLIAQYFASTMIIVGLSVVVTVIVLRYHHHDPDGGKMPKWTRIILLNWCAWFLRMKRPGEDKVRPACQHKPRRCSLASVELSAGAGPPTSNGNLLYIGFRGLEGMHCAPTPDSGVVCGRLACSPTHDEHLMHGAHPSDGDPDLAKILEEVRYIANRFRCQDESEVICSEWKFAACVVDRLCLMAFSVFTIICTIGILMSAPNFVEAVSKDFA
Description: (§1) NVS_LGIC_rNNR_BungSens is a biochemical, single-readout assay that uses extracted gene-proteins from Rat cortical membranes in a tissue-based cell-free assay. Measurements were taken 2.5 hours after chemical dosing in a 48-well plate.NVS_LGIC_rNNR_BungSens is one of one assay component(s) measured or calculated from the NVS_LGIC_rNNR_BungSens assay. It is designed to make measurements of radioligand binding, a form of binding reporter, as detected with scintillation counting signals by Filter-based radiodetection technology.Data from the assay component NVS_LGIC_rNNR_BungSens was analyzed into 1 assay endpoint. This assay endpoint, NVS_LGIC_rNNR_BungSens, was analyzed in the positive analysis fitting direction relative to DMSO as the negative control and baseline of activity. Using a type of binding reporter, loss-of-signal activity can be used to understand changes in the binding as they relate to the gene Chrna7. Furthermore, this assay endpoint can be referred to as a primary readout, because the performed assay has only produced 1 assay endpoint. To generalize the intended target to other relatable targets, this assay endpoint is annotated to the ion channel intended target family, where the subfamily is ligand-gated ion channel.
Binding assays used specific radioligands (tritiated, iodinated) with non-radioactive competitive displacement ligands in agonist or antagonist protocols (as indicated) and various reference compounds and inhibitors to titrate specific binding to receptors and transporters. Most enzyme assays (CYPs, kinases, phosphatases, proteases, HDACs) used recombinant protein and specific substrates (fluorescence mostly, some colorimetric and radioactive) and inhibitors, followed by a biochemical separation of substrate and product. All assays for the biochemical HTS were initially run in duplicate at a single concentration (10 uM for CYP450 assays and 25 uM for all others). […] Each assay was run with positive and negative controls, and concurrent controls on every plate. The follow-up (secondary) screen tested active chemical-pairs in concentration series, as well as a few additional assays not tested in the primary screen, some selected negative inactives, and several cases re-run in the concentration series for confirmatory purposes.

[3] = target: rat Vasopressin 1 Receptor (V1), Avpr1a (gene 25107) (UniProt P30560); test: NVS_GPCR_rV1: NovaScreen (NVS) G Protein-Coupled Receptor Assay for rat Vasopressin 1 Receptor (V1) (AID 2283316)
Sequence of rat Vasopressin 1 Receptor (V1), Avpr1a (gene 25107) (P30560 whole entry, looked up): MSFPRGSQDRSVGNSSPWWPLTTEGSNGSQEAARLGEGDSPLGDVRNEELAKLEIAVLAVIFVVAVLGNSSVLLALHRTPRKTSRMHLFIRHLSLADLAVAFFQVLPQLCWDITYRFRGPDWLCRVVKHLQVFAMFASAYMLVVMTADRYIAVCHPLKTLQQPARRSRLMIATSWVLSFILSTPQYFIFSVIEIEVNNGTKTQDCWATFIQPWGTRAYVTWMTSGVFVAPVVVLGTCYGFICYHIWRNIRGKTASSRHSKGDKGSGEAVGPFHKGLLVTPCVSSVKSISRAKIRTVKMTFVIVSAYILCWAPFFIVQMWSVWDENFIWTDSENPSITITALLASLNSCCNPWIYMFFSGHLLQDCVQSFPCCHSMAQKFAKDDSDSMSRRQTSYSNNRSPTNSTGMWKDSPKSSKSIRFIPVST
Description: NVS_GPCR_rV1 is a biochemical, single-readout assay that uses extracted gene-proteins from Rat liver membranes in a tissue-based cell-free assay. Measurements were taken 1.5 hours after chemical dosing in a 48-well plate.NVS_GPCR_rV1 is one of one assay component(s) measured or calculated from the NVS_GPCR_rV1 assay. It is designed to make measurements of radioligand binding, a form of binding reporter, as detected with scintillation counting signals by Filter-based radiodetection technology.Data from the assay component NVS_GPCR_rV1 was analyzed into 1 assay endpoint. This assay endpoint, NVS_GPCR_rV1, was analyzed in the positive analysis fitting direction relative to DMSO as the negative control and baseline of activity. Using a type of binding reporter, loss-of-signal activity can be used to understand changes in the binding as they relate to the gene Avpr1a. Furthermore, this assay endpoint can be referred to as a primary readout, because the performed assay has only produced 1 assay endpoint. To generalize the intended target to other relatable targets, this assay endpoint is annotated to the gpcr intended target family, where the subfamily is rhodopsin-like receptor.
(§2) Binding assays used specific radioligands (tritiated, iodinated) with non-radioactive competitive displacement ligands in agonist or antagonist protocols (as indicated) and various reference compounds and inhibitors to titrate specific binding to receptors and transporters. Most enzyme assays (CYPs, kinases, phosphatases, proteases, HDACs) used recombinant protein and specific substrates (fluorescence mostly, some colorimetric and radioactive) and inhibitors, followed by a biochemical separation of substrate and product. All assays for the biochemical HTS were initially run in duplicate at a single concentration (10 uM for CYP450 assays and 25 uM for all others). Assay-chemical combinations meeting a pre-defined threshold (e.g., 30% inhibition and other criteria defined below) were then run in singleton concentration-response format with maximum concentration of 20 uM for CYPs and 50 uM for all others. Each assay was run with positive and negative controls, and concurrent controls on every plate. The follow-up (secondary) screen tested active chemical-pairs in concentration series, as well as a few additional assays not tested in the primary screen, some selected negative inactives, and several cases re-run in the concentration series for confirmatory purposes.

[4] = target: rat Opioid Receptor, Non-selective Binding, Oprm1 (gene 25601) (UniProt P33535); test: NVS_GPCR_rOpiate_NonSelective: NovaScreen (NVS) G Protein-Coupled Receptor Assay for rat Opioid Receptor, Non-selective Binding (AID 2283318)
Sequence of rat Opioid Receptor, Non-selective Binding, Oprm1 (gene 25601) (P33535 whole entry, looked up): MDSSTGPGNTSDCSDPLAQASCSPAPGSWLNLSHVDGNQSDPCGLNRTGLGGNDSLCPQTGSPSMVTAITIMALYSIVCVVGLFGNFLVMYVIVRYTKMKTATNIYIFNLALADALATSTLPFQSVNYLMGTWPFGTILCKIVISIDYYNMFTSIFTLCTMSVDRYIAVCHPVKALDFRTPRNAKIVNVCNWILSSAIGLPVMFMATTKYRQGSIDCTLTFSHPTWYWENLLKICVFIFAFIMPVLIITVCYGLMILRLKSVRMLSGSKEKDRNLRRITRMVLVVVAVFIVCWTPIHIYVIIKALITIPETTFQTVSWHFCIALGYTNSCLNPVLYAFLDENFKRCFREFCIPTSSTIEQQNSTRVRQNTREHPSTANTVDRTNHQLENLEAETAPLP
Summary of the method: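 Filter-based radioligand displacement using rat forebrain membrane preparations, measured 1.5 h post-dosing. Single-concentration duplicate screen at 25 uM, follow-up in concentration series; activity taken as signal loss relative to DMSO.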

NCBI gene 24521 = test: NVS_IC_rKATPCh: NovaScreen (NVS) Ion Channel Assay for rat Potassium Channel, ATP-Sensitive (KATPCh) (AID 2283319)
Summary of the method: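 Primary duplicate screen at 25 uM, then singleton concentration series to 50 uM maximum, in a rat cortex membrane radioligand displacement assay. Binding measured by filtration and scintillation 2 h post-dose; DMSO baseline.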

[5] = target: rat Glutamate, AMPA Site (AMPA), Gria1 (gene 50592) (UniProt P19490); test: NVS_LGIC_rAMPA: NovaScreen (NVS) Ligand-Gated Ion Channel Assay for rat Glutamate, AMPA Site (AMPA) (AID 2283324)
Sequence of rat Glutamate, AMPA Site (AMPA), Gria1 (gene 50592) (P19490 whole entry, looked up): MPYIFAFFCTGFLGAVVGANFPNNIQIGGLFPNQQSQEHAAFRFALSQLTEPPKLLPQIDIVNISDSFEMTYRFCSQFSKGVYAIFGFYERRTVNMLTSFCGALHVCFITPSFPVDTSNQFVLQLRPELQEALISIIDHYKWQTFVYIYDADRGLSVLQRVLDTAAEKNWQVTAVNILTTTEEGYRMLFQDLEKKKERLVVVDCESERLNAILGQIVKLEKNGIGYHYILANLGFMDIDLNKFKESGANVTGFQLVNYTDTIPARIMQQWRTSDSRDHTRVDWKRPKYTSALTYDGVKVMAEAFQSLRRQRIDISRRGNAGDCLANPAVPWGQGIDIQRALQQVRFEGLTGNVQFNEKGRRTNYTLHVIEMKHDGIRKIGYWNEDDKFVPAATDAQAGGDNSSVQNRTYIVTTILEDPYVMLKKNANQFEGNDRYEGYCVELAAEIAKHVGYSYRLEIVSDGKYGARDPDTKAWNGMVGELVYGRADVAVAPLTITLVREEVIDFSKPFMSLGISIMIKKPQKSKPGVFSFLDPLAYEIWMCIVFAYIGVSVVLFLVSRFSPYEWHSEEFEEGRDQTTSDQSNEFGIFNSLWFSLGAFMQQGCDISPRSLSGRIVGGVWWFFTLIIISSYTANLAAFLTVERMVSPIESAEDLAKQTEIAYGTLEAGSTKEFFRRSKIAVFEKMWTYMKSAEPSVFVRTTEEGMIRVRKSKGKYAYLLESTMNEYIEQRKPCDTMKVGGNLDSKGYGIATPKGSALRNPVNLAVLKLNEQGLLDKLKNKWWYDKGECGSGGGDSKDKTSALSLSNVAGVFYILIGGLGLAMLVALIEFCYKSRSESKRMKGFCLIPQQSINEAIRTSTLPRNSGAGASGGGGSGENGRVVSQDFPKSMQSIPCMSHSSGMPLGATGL
Description: as §1, with “NVS_LGIC_rAMPA” for “NVS_LGIC_rNNR_BungSens”, “forebrain” for “cortical”, “1 hour” for “2.5 hours”, “plate.NVS_LGIC_rAMPA” for “plate.NVS_LGIC_rNNR_BungSens”, “NVS_LGIC_rAMPA,” for “NVS_LGIC_rNNR_BungSens,”, “Gria1.” for “Chrna7.”
as §2

[6] = target: rat Gamma-Aminobutyric Acid Type A Receptor, Non-Selective (GABAR-NonSelective), Gabra1 (gene 29705) (UniProt P62813); test: NVS_LGIC_rGABAR_NonSelective: NovaScreen (NVS) Ligand-Gated Ion Channel Assay for rat Gamma-Aminobutyric Acid Type A Receptor, Non-Selective (GABAR-NonSelective) (AID 2283326)
Sequence of rat Gamma-Aminobutyric Acid Type A Receptor, Non-Selective (GABAR-NonSelective), Gabra1 (gene 29705) (P62813 whole entry, looked up): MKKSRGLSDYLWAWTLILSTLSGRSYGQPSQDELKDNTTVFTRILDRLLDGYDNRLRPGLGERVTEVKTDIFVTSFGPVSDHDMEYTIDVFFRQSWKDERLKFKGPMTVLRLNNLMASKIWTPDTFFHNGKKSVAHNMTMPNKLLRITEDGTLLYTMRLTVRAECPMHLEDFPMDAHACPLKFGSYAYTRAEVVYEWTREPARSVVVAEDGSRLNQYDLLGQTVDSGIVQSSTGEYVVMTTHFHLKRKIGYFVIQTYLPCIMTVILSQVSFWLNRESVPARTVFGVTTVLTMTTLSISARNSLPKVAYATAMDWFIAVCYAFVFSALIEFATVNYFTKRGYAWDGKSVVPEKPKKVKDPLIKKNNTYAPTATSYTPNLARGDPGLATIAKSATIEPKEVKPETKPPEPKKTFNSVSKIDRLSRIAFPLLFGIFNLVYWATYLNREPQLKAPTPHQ
Summary of the method: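 Compounds were first screened in duplicate at 25 uM, with actives run as singleton concentration series (max 50 uM). Binding of a radioligand to rat whole-brain GABA-A preparation was measured by filtration and scintillation counting after 1 h, DMSO baseline.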

[7] = NVS_IC_rCaDHPRCh_L: NovaScreen (NVS) Ion Channel Assay for rat Calcium Channel, Type L, Dihydropyridine Site (CaDHPRCh_L) (AID 2283320)
Summary of the method: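 Rat cortex membrane preparation; dihydropyridine-site radioligand displacement read 1 h post-dose by filtration and scintillation. Primary single-point screen 25 uM in duplicate, then concentration series to 50 uM maximum; DMSO as negative control.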

[8] = target: bovine Gamma-Aminobutyric Acid Type A Receptor BDZ, alpha 5 site (GABARa5), GABRA5 (gene 523515) (UniProt Q08E50); test: NVS_LGIC_bGABARa5: NovaScreen (NVS) Ligand-Gated Ion Channel Assay for bovine Gamma-Aminobutyric Acid Type A Receptor BDZ, alpha 5 site (GABARa5) (AID 2283323)
Sequence of bovine Gamma-Aminobutyric Acid Type A Receptor BDZ, alpha 5 site (GABARa5), GABRA5 (gene 523515) (Q08E50 whole entry, looked up): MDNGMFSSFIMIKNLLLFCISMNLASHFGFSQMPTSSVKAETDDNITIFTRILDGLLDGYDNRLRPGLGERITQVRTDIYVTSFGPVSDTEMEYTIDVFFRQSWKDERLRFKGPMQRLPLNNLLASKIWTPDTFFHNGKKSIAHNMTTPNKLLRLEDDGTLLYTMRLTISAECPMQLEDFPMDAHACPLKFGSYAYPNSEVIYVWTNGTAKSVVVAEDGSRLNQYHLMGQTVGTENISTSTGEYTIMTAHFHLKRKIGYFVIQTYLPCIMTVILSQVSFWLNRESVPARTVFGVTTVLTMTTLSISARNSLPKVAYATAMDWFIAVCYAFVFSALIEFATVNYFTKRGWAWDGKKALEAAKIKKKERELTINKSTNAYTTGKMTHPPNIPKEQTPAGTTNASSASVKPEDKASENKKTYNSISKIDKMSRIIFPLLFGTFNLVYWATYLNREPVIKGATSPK
Description: as §1, with “NVS_LGIC_bGABARa5” for “NVS_LGIC_rNNR_BungSens”, “Bovine hippocampal” for “Rat cortical”, “1 hour” for “2.5 hours”, “plate.NVS_LGIC_bGABARa5” for “plate.NVS_LGIC_rNNR_BungSens”, “NVS_LGIC_bGABARa5,” for “NVS_LGIC_rNNR_BungSens,”, “GABRA5.” for “Chrna7.”
as §2

[9] = target: human Serotonin, 5-Hydroxytryptamine Receptor 3 (5HT3), HTR3A (gene 3359) (UniProt P46098); test: NVS_LGIC_h5HT3: NovaScreen (NVS) Ligand-Gated Ion Channel Assay for human Serotonin, 5-Hydroxytryptamine Receptor 3 (5HT3) (AID 2283325)
Sequence of human Serotonin, 5-Hydroxytryptamine Receptor 3 (5HT3), HTR3A (gene 3359) (P46098 whole entry, looked up): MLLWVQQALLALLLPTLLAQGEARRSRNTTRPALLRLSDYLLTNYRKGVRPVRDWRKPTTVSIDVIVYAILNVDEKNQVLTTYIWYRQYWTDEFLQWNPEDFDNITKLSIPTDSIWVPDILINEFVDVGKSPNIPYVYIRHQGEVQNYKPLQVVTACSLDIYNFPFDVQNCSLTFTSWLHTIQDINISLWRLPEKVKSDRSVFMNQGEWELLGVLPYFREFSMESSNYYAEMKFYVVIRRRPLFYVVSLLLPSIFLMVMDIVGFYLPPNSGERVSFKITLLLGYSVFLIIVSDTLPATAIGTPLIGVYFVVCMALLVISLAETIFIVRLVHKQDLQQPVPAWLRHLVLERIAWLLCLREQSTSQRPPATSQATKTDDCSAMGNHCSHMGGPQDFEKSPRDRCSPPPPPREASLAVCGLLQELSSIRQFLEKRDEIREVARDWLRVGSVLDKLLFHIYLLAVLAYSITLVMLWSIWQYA
Summary of the method: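 Initially tested at 25 uM in duplicate, then up to 50 uM in concentration-response for actives, compounds competed with a radioligand for HEK293-derived human 5-HT3 receptor. Bound counts were measured by filtration and scintillation at 1 h; loss of signal versus DMSO.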

For CCCCC(CC)COC(=O)CCCCCCCC(=O)OCC(CC)CCCC (configuration not stated), the outcome [1] was “inactive”.

With CCCC[C@H]1CN(CC2CCOCC2)C(=O)OC12CCN(C1(C)CCN(C(=O)c3c(C)ncnc3C)CC1)CC2 the AC50 [2] was 4.46 µM (active).

In the case of COc1ccc(OC(F)(F)F)cc1CN[C@H]1CCCN[C@H]1c1ccccc1, the outcome [3] is reported as “inactive”, the AC50 [4] is reported as 25 µM (active) and the outcome (NCBI gene 24521) is reported as “inactive”. For the same compound, the AC50 [1] was 0.623 µM (active), the outcome [5] was “inactive” and the AC50 [6] was 2 µM (active).

With COC(=O)[C@H]1[C@H]2C[C@@H]3c4[nH]c5cc(OC)ccc5c4CCN3C[C@H]2C[C@@H](OC(=O)c2cc(OC)c(OC)c(OC)c2)[C@@H]1OC the AC50 [4] was 8.39 µM (active), the AC50 [7] was 11.6 µM (active) and the AC50 [1] was 5.49 µM (active).

For Cc1cc(Cc2ccc(N)c(C)c2)ccc1N, the outcome (NCBI gene 24521) was “inactive”.

In the case of COc1ccc(C(=O)Nc2nc3ccccc3c(NCc3ccccc3)c2C#N)cc1, the outcome [8] is reported as “inactive”.

For O=Cc1ccccc1C=O, the AC50 [5] was 13.5 µM (active).

In the case of CCCCc1nc2cccnc2n1Cc1ccc(-c2ccccc2-c2nnn[nH]2)cc1, the outcome [2] is reported as “inactive” and the outcome [8] is reported as “inactive”.

For CCN(CC)CCOc1ccc(C(=C(Cl)c2ccccc2)c2ccccc2)cc1, the AC50 [2] was 21 µM (active) and the AC50 [1] was 1.99 µM (active).

For Cn1cnc2c1c(=O)[nH]c(=O)n2C, the outcome [1] was “inactive”.

With CN(C)C(=O)NC1(c2ccccc2)CCN(CC[C@@]2(c3ccc(F)c(F)c3)CN(C(=O)c3ccccc3)CCO2)CC1 the AC50 [4] was 2.1 µM (active), the AC50 [7] was 3.38 µM (active) and the AC50 [1] was 6.43 µM (active).

For CC(=O)O[C@]1(C(C)=O)CC[C@H]2[C@@H]3C=C(Cl)C4=CC(=O)[C@@H]5C[C@@H]5[C@]4(C)[C@H]3CC[C@@]21C, the AC50 [4] was 0.353 µM (active).

With CN(C)CCCN1c2ccccc2Sc2ccc(Cl)cc21 the AC50 [1] was 1.96 µM (active) and the AC50 [9] was 25 µM (active).

With CC(C)NCC(O)c1ccc(O)c(O)c1 (configuration not stated) the outcome [5] was “inactive”.

In the case of CCc1cc(C2=C(C(=O)O)N(c3ccccc3C(F)(F)F)S(=O)(=O)c3ccccc32)cc2c1OCO2, the AC50 [3] is reported as 25 µM (active).

In the case of CCCCCCCCCC[N+](C)(C)[O-], the AC50 [1] is reported as 19.1 µM (active).

For C/C=C/C=C/C(=O)O, the outcome [9] was “inactive”.

For CC(=O)O, the outcome [3] was “inactive”.

With O=C1OC(c2ccc(O)cc2)(c2ccc(O)cc2)c2ccccc21 the AC50 [4] was 0.872 µM (active).

With O=C(N[C@@H](c1ccccc1)[C@@H]1CCCCN1)c1cccc(C(F)(F)F)c1Cl the AC50 [4] was 12.8 µM (active) and the AC50 [1] was 1.27 µM (active).

With OCC(O)CO the AC50 [9] was 25 µM (active).

With CO[C@@H]1COCC[C@@H]1N[C@@H]1CC[C@@](C(=O)N2CCc3ncc(C(F)(F)F)cc3C2)(C(C)C)C1 the outcome [3] was “inactive”, the AC50 [4] was 25 µM (active) and the AC50 [1] was 9.94 µM (active).

With CCC(C)N(C)C(=O)c1cc2ccccc2c(-c2ccccc2Cl)n1 (configuration not stated) the AC50 [3] was 7.4 µM (active) and the outcome [8] was “inactive”.

For CCc1nc(N)nc(N)c1-c1ccc(Cl)cc1, the AC50 [2] was 10.4 µM (active), the outcome [4] was “inactive” and the AC50 [1] was 3.65 µM (active). The AC50 [6] was 0.0648 µM (active).

For O=C1NC(=O)C(c2ccccc2)(c2ccccc2)N1, the outcome [1] was “inactive”.

For O=C(O)c1cccnc1, the outcome [2] was “inactive”.

With CCOCCOCCO the outcome (NCBI gene 24521) was “inactive”.

With CN(C)C(=O)NC1(c2ccccc2)CCN(CCC[C@]2(c3ccc(Cl)c(Cl)c3)CCCN(C(=O)c3ccccc3)C2)CC1 the AC50 [4] was 2.23 µM (active), the AC50 [7] was 0.988 µM (active) and the AC50 [1] was 0.327 µM (active).

With CCCCC(CC)COP(=O)(OCC(CC)CCCC)OCC(CC)CCCC (configuration not stated) the outcome [1] was “inactive” and the outcome [5] was “inactive”.

For NC(=Nc1ccccc1)Nc1ccccc1, the outcome [4] was “inactive” and the outcome [1] was “inactive”.

For CC(C)c1cccc(C(C)C)c1NC(=O)NS(=O)(=O)c1cc(C(C)(C)O)co1, the outcome [3] was “inactive” and the outcome [8] was “inactive”.

For Cc1cn([C@H]2C=C[C@@H](CO)O2)c(=O)[nH]c1=O, the AC50 [9] was 8.81 µM (active).

In the case of CSc1ccc(Oc2ccc(S(N)(=O)=O)cc2CN(C)C)cc1C, the AC50 [4] is reported as 1.36 µM (active), the AC50 [7] is reported as 8.08 µM (active) and the AC50 [1] is reported as 13.5 µM (active). The outcome [9] was “inactive” and the AC50 [6] was 10.3 µM (active).

For CCCCCCCCCCCCCCOS(=O)(=O)O, the AC50 [9] was 25 µM (active).

With Cc1cc(SC2=C(O)C[C@@](CCc3ccc(N)cc3)(C(C)C)OC2=O)c(C(C)(C)C)cc1CO the outcome [2] was “inactive”, the outcome [4] was “inactive” and the outcome [1] was “inactive”. For the same compound, the outcome [5] was “inactive” and the outcome [9] was “inactive”.

From PubChem BioAssay (EPA / NIEHS)
